Only some compounds are listed: those with a hit (about 11% of all), similar ones and a draw of the others.
HPGD block: blocks human HPGD enzyme activity | actives 4.3% (n = 150,000) | Potency, µM, actives largely listed as inhibitors | AID 894 | purified HPGD, NADH fluorescence kinetic, PGE2 substrate; active means well fitted inhibition curve with a large enough effect, not every such curve was filed as active; inconclusive means small, poorly fitted or top-dose-only effect, or another doubt; inactive means no such curve, though single readings can be large or run the other way
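NADH formation kinetics: reaction with 30 uM PGE2 and 1 mM NAD+ (final), 20 nM enzyme, Tris-HCl pH 8 with Tween 20, after 15 min compound preincubation at room temperature. Fluorescence change, last versus first of five reads.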
ALDH1A1 block: ALDH1A1 (human) enzyme inhibition. P00352. Purified ALDH1A1, NADH fluorescence, propionaldehyde substrate. Potency, µM (titrated, usually from 75.3 µM), usual class: inhibitors. actives 7.3% (n = 220,000); active means well fitted inhibition curve with a large enough effect, not every such curve was filed as active; inconclusive means small, poorly fitted or top-dose-only effect, or another doubt; inactive means no such curve, though single readings can be large or run the other way
Target sequence (P00352 whole entry, looked up): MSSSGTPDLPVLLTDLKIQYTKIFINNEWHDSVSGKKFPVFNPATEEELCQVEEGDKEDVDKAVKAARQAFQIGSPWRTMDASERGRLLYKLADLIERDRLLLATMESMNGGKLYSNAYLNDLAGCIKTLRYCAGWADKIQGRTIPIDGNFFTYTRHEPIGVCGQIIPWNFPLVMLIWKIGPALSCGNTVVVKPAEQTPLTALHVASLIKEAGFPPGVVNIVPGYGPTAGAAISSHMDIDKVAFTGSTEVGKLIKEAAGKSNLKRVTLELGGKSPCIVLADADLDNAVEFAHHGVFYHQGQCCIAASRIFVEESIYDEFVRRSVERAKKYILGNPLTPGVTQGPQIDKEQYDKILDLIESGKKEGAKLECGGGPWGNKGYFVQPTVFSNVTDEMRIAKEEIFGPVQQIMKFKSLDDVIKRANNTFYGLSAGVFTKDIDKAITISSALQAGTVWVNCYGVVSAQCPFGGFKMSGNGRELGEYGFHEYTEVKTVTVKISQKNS
ALOX12 inhib: blocks human 12-lipoxygenase activity; P18054; purified 12-hLO, xylenol orange hydroperoxide absorbance; Potency, µM (top dose mostly 57.1 µM), usual class: inhibitors; actives 0.12% (n = 150,000); further: nearly all actives have a fitted effect of over 55% in size
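Xylenol orange chromogenic assay: hydroperoxide from 12hLO oxidises Fe(II), giving red-shifted Fe(III)-XO absorbance. Conditions: 150 nM enzyme, 40 uM arachidonic acid, 25 mM Hepes pH 7.0, 0.01% Triton X-100, 30 min, room temperature.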
IMPase cell inh: IMPase inhibition in cells; P97697; CHO-M1 cells, IP1 accumulation, HTRF TR-FRET ratio; inhibition (IP1 accumulation), % at 46.1 µM; 120,000 tested, under 10 active; active means well fitted curve in the direction sought with a large enough effect in the signal ratio, not every such curve was filed as active; inconclusive means small, poorly fitted or top-dose-only effect, or a change in a side signal; inactive means no such curve, though single readings can be large or run the other way; the % refers to the signal ratio;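 further: cells stimulated with carbachol in lithium chloride buffer; higher means more IMPase inhibition seen as more IP1 and lower FRET ratio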
Target sequence (P97697 whole entry, looked up): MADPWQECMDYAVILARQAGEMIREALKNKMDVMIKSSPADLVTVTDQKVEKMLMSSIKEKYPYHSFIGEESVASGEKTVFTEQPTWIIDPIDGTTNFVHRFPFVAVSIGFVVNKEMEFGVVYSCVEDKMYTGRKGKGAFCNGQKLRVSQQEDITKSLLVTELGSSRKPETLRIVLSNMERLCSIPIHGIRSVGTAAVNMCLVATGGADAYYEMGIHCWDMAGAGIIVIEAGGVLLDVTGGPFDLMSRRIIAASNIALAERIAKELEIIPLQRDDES
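Cellular IMPase inhibition is scored as a rise in cytosolic IP1, detected by competitive TR-FRET between d2-labelled IP1 and a europium anti-IP1 antibody. M1-expressing CHO cells were stimulated with carbachol for 30 min at 37C, with lithium (50 mM LiCl) present in the buffer.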
PNC inhibitor: blocks assembly of the perinucleolar compartment | AID 2417 | PC3M PTB-GFP, PNC prevalence imaging, 16 h; active compounds read low | actives 3.1% (n = 140,000) | activity change (PNC), negative = inhibition, % at 10 µM;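 active means readout at or below -70, meaning at least 70% loss of cells showing the perinucleolar compartment, a nuclear body marking cancer cells; inconclusive means readout between -30 and a set limit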
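Read-out is percentage of cells bearing a perinucleolar compartment, from automated 20x imaging of fixed, Hoechst-stained PC3M PTB-GFP cells. Cells were seeded 4 h, then exposed 16 h to compound (23 nl of library stock) in duplicate plates.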
IMPase Li cell: membrane-permeable IMPase blocker, potentiated with lithium. CHO-M1 cells, IP1 TR-FRET (IP-One), carbachol + lithium. Potency, µM (titrated, usually from 59.4 µM), most hits filed as inhibitors. actives 0.35% (n = 210,000);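 further: IP1 builds up when IMPase is blocked and the TR-FRET signal falls; nearly all actives have a fitted effect of over 50% in size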
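CHO-M1, 2000 cells/well, 16–30 h culture; cpd + low Li+, 30 min 37C; lysis with d2-IP1/Eu-anti-IP1 Ab, 10 min RT; TR-FRET 665/620 ratio and 620 channel; AC50 via Hill.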
A number is an active result; n = inactive; u = inconclusive; x = no result shown; [ ] = remark or other dose. Unless noted, the call rests on the fitted dose curve; in most records, active means well fitted curve in the direction sought with a large enough effect; inconclusive means small, poorly fitted or top-dose-only effect, or another doubt; inactive means no such curve, though single readings can be large; an effect the other way counts as inactive or inconclusive.

SMILES	HPGD block	ALDH1A1 block	ALOX12 inhib	IMPase cell inh	PNC inhibitor	IMPase Li cell
CN(c1ccccc1C(=O)Nc1ccc(S(=O)(=O)N2CCCC2)cc1)S(C)(=O)=O	n	12.6µM	n	n	n	n
O=C(N/N=C/c1ccc([N+](=O)[O-])s1)c1ccccc1	x	n	x	x	x	n
CC(C)=CCCC(C)NC(=O)NC1CCCCC1 (stereo unspecified)	35.5µM	n	n	n	n	n
CCCOC(=O)c1ccc(NC(=O)C2C3C=CC(O3)C2C(=O)O)cc1 (stereo unspecified)	u	1.8µM	n	n	n	n
S=c1nc(-c2cccc(Cl)c2)[nH][nH]1	x	u	x	x	x	n
C[C@]12CCC(=O)C=C1CC[C@@H]1C2[C@@H](O)C[C@@]2(C)[C@H]1CC[C@]2(O)C(=O)CO (stereo partly specified)	n	n	x	x	x	x
CCCCCCCCCCCCCCCC(=O)O[C@H](CC(=O)O)C[N+](C)(C)C	n	n	n	n	x	n
CN(c1ccccc1)S(=O)(=O)c1cccc(C(=O)Nc2ccc3c(c2)CCC3)c1	n	10µM	n	x	u	n
O=C1c2ccccc2NC(c2ccc(-c3cccc([N+](=O)[O-])c3)o2)N1O (stereo unspecified)	18µM	14µM	n	x	u	n
Cc1cccc(CNc2ncncc2-c2cccc(NS(C)(=O)=O)c2)c1	15.8µM	u	n	x	x	n
O=C(OC[C@@H](O)CO)c1ccccc1Nc1ccnc2cc(Cl)ccc12	n	n	n	n	x	n
O=C(COc1cccnc1[N+](=O)[O-])Nc1ccc(Cl)c(S(=O)(=O)N2CCOCC2)c1	x	14µM	x	x	x	x
COC(=O)c1cnn2c(C)c(Cc3cccc(F)c3)c(C)nc12	u	u	n	n	-87.9	n
Cc1ccc(NC(=O)CSc2ncc3ccccn23)cc1C	x	3.2µM	x	x	x	n
CC(C)c1ccc(NC(=O)CCNS(=O)(=O)c2cccc3nonc23)cc1	n	25.1µM	n	n	-100.0	n
CCCCS(=O)(=O)N1CCc2nc(-c3ccc(OC)cc3C)c3c(c2C1)CO[C@@H](c1ccccc1)C3	n	0.45µM	n[11.4 µM]	x	x	n
COc1ccc(C(=O)NCCCn2ccnc2)cc1	n	7.9µM	n	n	n	n
COCCn1c(=O)c(-c2ccc(F)c(F)c2)nc2cncnc21	n	n	n	x	x	n
N#CC1=C(N)SC2(CCCCC2)SC1c1ccccc1 (stereo unspecified)	u	25µM	n	n	n	n
CCOC(=O)c1c(C)[nH]c(C(=O)CN2CC(C)OC(C)C2)c1C (stereo unspecified)	n	7.9µM	n	n	n	n
OCCO	n	n	n	x	x	n
CC(C)(C)c1cc[n+](/C(C(=S)Nc2ccccc2F)=C(/[O-])c2ccc3c(c2)OCCO3)cc1	x	14.1µM	x	x	x	n
CC(C)(C)C(=O)OCC(=O)C1CCC2C3CCC4=CC(=O)CCC4(C)C3CCC12C (stereo unspecified)	n	n	n[0.00818 µM]	x	x	n
O=C(NC(=S)Nc1ccc2c(c1)OCCO2)c1cccc2ccccc12	n	13µM	u	x	n	n
Clc1ccccc1-c1nnc2sc(C3COc4ccccc4O3)nn12 (stereo unspecified)	20µM	7.1µM	n	n	u	n
SMILES	HPGD block	ALDH1A1 block	ALOX12 inhib	IMPase cell inh	PNC inhibitor	IMPase Li cell
COC(=O)COc1ccc(S(=O)(=O)Nc2ccc(C(N)=O)cc2)cc1Cl	n	n	n	n	-92	n
O=C(NC(=S)Nc1cccc(Cl)c1N1CCCC1)c1ccc(-c2cccc([N+](=O)[O-])c2)o1	n	28µM	n	n	n	n
CCC(O)(CCN1CCCCC1)c1ccccc1 (stereo unspecified)	n	n	n	n	n	n
Cc1cccc(CNc2cc(-c3c(C)noc3C)ncn2)c1	x	n	x	x	x	u
CC1CC(C)CN(CCCSc2ccccc2)C1 (stereo unspecified)	n	23.8µM	n	x	n	n
COc1ccc(O)c(C(=O)C2c3ccccc3C(=O)N2c2ccc(C)cc2)c1 (stereo unspecified)	x	11.2µM	x	x	x	x
c1ccc(-c2nc(-c3cccc4ccccc34)c(NC3CCCCC3)o2)cc1	n	n	n	x	x	n
COc1cc(/C=C2\SC(=Nc3cccnc3)NC2=O)cc(OC)c1OC	x	n	x	x	x	x
Cc1[nH]c2ccccc2c1N=Nc1ccccc1C(=O)O	14µM	u	n	x	n	n
Cc1oc(-c2cccc(Cl)c2)nc1CN1CCC(C(=O)NCCCN2CCCC2=O)CC1	n	n	n	n	n	n
NNC(=O)[C@H](Cc1ccccc1)NC(=O)Nc1ccc2c(c1)OCCO2	x	n	x	x	x	x
O=C(O)c1cccc(Nc2ncnc3scc(-c4ccccc4)c23)c1	x	x	x	n	x	x
CCc1nc(Nc2ccc(F)c(Cl)c2)c2c3c(sc2n1)CCCC3	x	x	x	n	x	x
CCOC(=O)c1c(-c2ccc(C)o2)csc1NC(=O)CSc1nnnn1-c1ccccc1	11µM	1.6µM	u	n	n	n
CN1CCC2(CC1)CCN(C(=O)c1cccc(F)c1)CC2	n	n	n	x	x	n
CCc1[nH]nc2c1C(c1cccc(OC(=O)N3CCOCC3)c1)C(C#N)=C(N)O2 (stereo unspecified)	n	u	n	n	u	n
OC[C@@H]1O[C@H](n2cnc3c(/C=C(\O)c4ccccc4)ncnc32)[C@H](O)[C@@H]1O	n	n[13.5 µM]	n[11.4 µM]	x	x	n
O=C(c1ccccc1)n1nc(-c2ccc(Cl)cc2)nc1NCc1ccco1	x	x	x	n	x	x
COC(=O)Cn1nnc2c(cnn2-c2ccccc2)c1=O	x	n	x	x	x	n
CCOC(=O)c1c(NC(=S)Nc2cccc(C)c2)sc2c1CC(C)(C)SC2	u	4µM	n	n	u	n
O=C(/C=C\c1ccccc1OC(=O)c1ccccc1F)c1cc2ccccc2o1	28µM	n	n	n	u	n
CC1=C(C(=O)Nc2ccccn2)C(c2ccc(Br)cc2)NC(=S)N1 (stereo unspecified)	n	0.708µM	n	x	u	n
O=C1S/C(=C\c2ccc(O)c([N+](=O)[O-])c2)C(=O)N1c1ccccc1Cl	x	0.447µM	x	x	x	n
COc1ccc(C2C(=O)c3ccccc3C2=Nc2ccc(Br)cc2)cc1 (stereo unspecified)	7.08µM	28.2µM	n	n	n	n
CN(C)CCC(=O)c1ccc2c(c1)OCO2	n	0.0224µM	n	n	n	n
SMILES	HPGD block	ALDH1A1 block	ALOX12 inhib	IMPase cell inh	PNC inhibitor	IMPase Li cell
O=C(Nc1ccccc1C(F)(F)F)c1cc2nc(-c3ccccc3)cc(-c3ccccc3)n2n1	x	x	x	n	x	x
S=C(c1ccc(-c2cccc(Cl)c2)o1)N1CCOCC1	22µM	11µM	n	n	n	n
CN(C)C(N)=NCCC[C@H](N)C(=O)O	n	n	n	n	x	n
CN(CC(=O)NCCc1ccc(Cl)cc1)S(=O)(=O)c1ccc2c(c1)c(=O)n(C)c(=O)n2C	n	n	n	n	n	n
O=c1c(-c2ccc(Cl)cc2)nc2cnc(N3CCNCC3)nc2n1-c1ccccc1	x	u	x	x	x	n
Cc1cc(C)c2c(N)c(C(=O)N3CCc4ccccc4C3)sc2n1	x	u	x	x	x	n
COc1ccc([C@@H]2CC(=O)c3c(O)cc(O)cc3O2)cc1O	n	n	n	n	x	n
O=C1CC(NCCC2=CCCCC2)C(=O)N1c1cccc(Cl)c1Cl (stereo unspecified)	n	5.6µM	n	n	n	n

Bioassay records: PubChem, National Center for Advancing Translational Sciences (NCATS)
